From PubChem BioAssay
Active and inactive are the calls of the source.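 How the source made its calls: active means RAM network inhibition above 8.4% in each of two replicates, 3 SD over the compound average; inconclusive means above 8.4% inhibition in only one replicate; inactive means 8.4% inhibition or less in each replicate.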

assay: RAM signaling pathway blockade in yeast – S. cerevisiae, Pdr1DBD-CYC8 efflux-inhibited sensitized strain, primary screen (AID 1298);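 further: 0% = DMSO untreated cells without growth and 100% = 10 µM 1-NA-PP1 full growth; higher means more yeast growth rescued from 5-FOA killing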; conditions: S. cerevisiae cbk1-as DSE1-URA3 strain, 5-FOA growth OD615, 2 d; at 50 µM; hits give high values

| Structure (SMILES) | RAM network inhibition |
| --- | --- |
| CCOC(=O)Cn1c(CCC(=O)O)ccc1-c1ccc(F)cc1 | 2.74% (inactive) |
| CCCc1cc(C(=O)Nc2ccc(C(C)=O)cc2)no1 | 6.52% (inactive) |
| CCOC(=O)CN1C(=O)C(=O)c2cccc(C)c21 | 1.05% (inactive) |
| CCOc1ccc(NC(=O)C(C)Sc2nnc(C)n2C)cc1 (centres undefined) | -0.63% (inactive) |
| COc1cccc(CNC(=O)Cn2c(=O)oc3ccccc32)c1OC | -0.26% (inactive) |
| Oc1c(C(c2ccccc2)N2CCc3ccccc3C2)sc2ncnn12 (centres undefined) | 4.48% (inactive) |
| CCSc1nnc(N2C(=O)CC(c3ccsc3)C3=C2CC(C)(C)CC3=O)s1 (centres undefined) | 3.19% (inactive) |
| Cc1ccnc2c(N3C(=O)C4C5C=CC(C5)C4(C)C3=O)cccc12 (centres undefined) | -1.63% (inactive) |
| CCN(CC)C(=O)c1ccc(CS(=O)(=O)c2ccc(OC)cc2)o1 | 3.14% (inactive) |
| CCCCCn1c(=O)[nH]c2cc(C(=O)NCCCN3CCCCC3)ccc2c1=O | 0.41% (inactive) |
| CC(C)c1nccn1S(=O)(=O)c1cc(Cl)ccc1Cl | 4.6% (inactive) |
| CCOC(=O)N1CCC(NC(=O)C2CCCN(C(=O)c3cc4sccc4n3C)C2)CC1 (centres undefined) | 0.11% (inactive) |
| CCCCNC(=O)Cn1c(=O)n(C)c2ccccc21 | -1.79% (inactive) |
| Cc1c(C#N)c2ccccc2n1CC(=O)N1CCc2ccccc2C1 | 4.34% (inactive) |
| O=C(COc1ccc2ccccc2c1)N1CCCC1 | 6.48% (inactive) |
| CCC(=O)N1CCN(c2nc(-c3ccccc3)c3c(c2C#N)CCCC3)CC1 | 2.27% (inactive) |
| CC1(C)CC(=O)c2cnc(NC(=O)Cc3ccc(Cl)cc3)nc2C1 | 5.3% (inactive) |
| CCOCCOc1nc2c(c(=O)n(C)c(=O)n2C)n1Cc1ccc(C)cc1 | 2.08% (inactive) |
| CCN(C(=O)c1cc(Cl)ccc1OC)c1ccccc1 | 3.26% (inactive) |
| Cc1cccc(-n2ncc3c(N(CCO)CCO)ncnc32)c1 | -0.31% (inactive) |
| N#CCCN1CCN(S(=O)(=O)c2ccc(S(=O)(=O)NC3CCCCC3)cc2)CC1 | 5.92% (inactive) |
| Cc1c(C)c2ccc(OC3CCCCC3=O)cc2oc1=O (centres undefined) | 1.93% (inactive) |
| COc1ccc(-n2c(Cc3cccn3C)nnc2SCC(=O)Nc2ccc(Cl)cc2)cc1 | 5.81% (inactive) |
| Cc1cc(C(N)=O)c2cc(Br)ccc2n1 | 0.89% (inactive) |
